This excerpt belongs to a sample that is enriched for hits.
Dicer processing = blocks human Dicer maturation of pre-miR-21; Q9UPY3; cat-ELCCA pre-miR-21 Dicer processing, chemiluminescence; stronger effect = higher value; z-score at 25 µM; 47,000 tested, 6% active; in the data active means z-score above about 3, passing the limit was not always enough;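 further: plate controls were vehicle for no effect and no enzyme for full effect; higher signal means more uncleaved substrate so more Dicer inhibition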
The depositor's hits bear a star.

SMILES	Dicer processing
Cc1ccnc(NC(c2ccc(N(C)C)cc2)c2ccc3cccnc3c2O)c1 (stereo not drawn)	6.3
CCN(CC)CC(=O)N1c2ccccc2Sc2ccccc21	1.6
N#CC(=C1SCCCCS1)S(=O)(=O)c1ccc(Cl)cc1	0.36
CSC1=N/C(=C\N(C)C)C(=O)N1CCOc1ccc(Cl)cc1	3.3*
Cc1cc(C)nc(Nc2nc3ccccc3[nH]2)n1	3.7*
COc1ccccc1-c1coc2cc(OC(=O)c3cncc(Br)c3)ccc2c1=O	1.4
CCCc1nn2c(=O)c(NC(=O)c3ccc(F)cc3)cnc2s1	-0.23
CSc1nnc(S/C(C(C)=O)=C(/C)O)s1	-1.4
Cc1cc(C(=O)O)nc2ccccc12	1.8
Nc1nc(-c2ccccc2O)cs1	4.5*
CCOC(=O)c1cnc2ccc(OC)cc2c1Cl	-0.1
CCOC(=O)CSc1nc(C)nc2c1oc1ccccc12	-0.22
O=C(O)c1cc2cccc([N+](=O)[O-])c2[nH]1	132*
CC(=O)Nc1ccc(NC(=O)CSCC(=O)O)cc1	-1.1
OCCCNc1ncnc2c1sc1nc(-c3ccccc3)c3c(c12)CCCC3	-0.45
N=C(c1ccc(Cl)cc1)c1cc2ccccc2cn1	-0.9
CCn1c(SCC(=O)c2c[nH]c3ccccc23)nnc1-c1ccco1	3.4*
Cc1ccc(C(Nc2ccccn2)c2ccc3ccc(C)nc3c2O)cc1 (stereo not drawn)	-0.45
O=C1CCC(=O)N1c1nc2n(n1)C(c1ccccc1)C=C(c1ccccc1)N2 (stereo not drawn)	2.5
O=c1o[nH]c(-c2ccccc2)c1N=Nc1cc(C(F)(F)F)cc(C(F)(F)F)c1	0.48
Cc1ccc(-c2nc(C)cc(=O)[nH]2)cc1	2.4
O=C(Nc1ccccc1F)c1cc2n(n1)C(C(F)(F)F)CC(c1ccco1)N2 (stereo not drawn)	-0.64
NC(=O)C1CCN(C(=O)C2CC(c3cccc(Br)c3)=NO2)CC1 (stereo not drawn)	8.5
O=C(O/N=C1\CCc2ccccc21)c1cccc(F)c1	0.02
Cn1nccc1NC(=O)CC1(CC(=O)O)CCCCC1	0.01
SMILES	Dicer processing
Cc1ccc(C)n1-c1cc(-c2ccccc2)[nH]n1	-1.3
O=C(C1CC(c2c(F)cccc2Cl)=NO1)N1CCOCC1 (stereo not drawn)	-0.45
O=c1c2c(nc(NCCO)n1-c1ccccc1)-c1ccccc1CC21CCCC1	4.1*
O=C(Nc1cc(Cl)cc(Cl)c1)N1CCCc2ccccc21	-0.22
CCN(CC)CCn1c(C)nc2ccccc21	-0.35
CC1(C)CC(=O)C2=C(C1)Nc1ncnn1C2c1ccc(Cl)cc1 (stereo not drawn)	3.2*
COc1ccc(C(OC[C@H]2O[C@@H](n3ccc(N)nc3=O)CC2O)(c2ccccc2)c2ccc(OC)cc2)cc1 (stereo partly drawn)	-0.25
Cc1c(C)c(C)c(C(=O)c2ccc(Cl)cc2)c(C)c1C	0.14
CS(=O)(=O)c1sc(C#N)c2c1C(=O)CC(c1ccccc1)C2 (stereo not drawn)	5.7*
Cn1ncc2c(NC3CCCCC3)ncnc21	0.96
NC(=O)c1ccc(NC(=O)c2nccnc2C(=O)O)cc1	0.08
CCOC(=O)c1cnn(C(=O)Cc2ccsc2)c1N	-1.5
Cn1c(CSCc2nc(-c3ccccc3)cs2)nnc1SCC(=O)Nc1ccccc1	-2.5
CCOC(=O)c1c(CN(CC)CC)oc2ccc(OC)cc12	0.26
O=C(O)CCC(=O)N1CCCc2ccccc21	2.3
CCc1ccc(CN(C)CCc2ccccn2)cc1	1.9
C=CCN1C(=O)C(O)(CC(=O)c2ccc3c(c2)OCCO3)c2ccccc21 (stereo not drawn)	0.54
CNS(=O)(=O)c1ccc(OC)c(-c2nnc3c4ccccc4c(C)nn23)c1	-0.01
CC1(C)Cc2nc3sc(C(=O)O)c(N)c3cc2CO1	1.4
O=C1SC(Nc2cccc(Br)c2)C(=O)N1c1ccccc1 (stereo not drawn)	58
Cc1ccc(S(N)(=O)=O)c(I)c1	-1.3
CC1=CC(C)(C)Nc2ccc(OC(=O)c3cccc(Br)c3)cc21	3.1*
Oc1ccccc1C1=NN2C(C1)c1ccccc1OC2c1cccs1 (stereo not drawn)	6.8
O=C(Oc1ccc2cc(Br)ccc2c1)c1ccco1	5.8*
COc1ccc(C2C(C(=O)OC(C)C)C(=O)CC(C)(O)C2C(=O)OC(C)C)cc1 (stereo not drawn)	-0.11
SMILES	Dicer processing
Cc1nc2ccccn2c1-c1csc(Nc2ccc(Cl)cc2)n1	7.1*
Clc1ccc2nc3c(nc2c1)Nc1ccccc1S3	0.76
CSc1cccc(NC(=S)NN/C(=N\S(=O)(=O)c2ccccc2)N2CCCC2)c1	-0.11
C=CCNc1nc(-c2ccccc2)cs1	-0.23
CCOC(=O)CSc1nc(N2CCOCC2)c2c(c1C#N)CCCC2	-0.54
C=C(C)CSc1nnc2[nH]c(=O)cc(N)n12	2.9
COc1ncccc1C(=O)NC(CCSC)C(=O)O (stereo not drawn)	-1.4
COc1ccc(-c2cc(C(F)(F)F)nc(SCC(=O)N3CCCC3)n2)cc1	2.3
O=C(O)CCCCCN1C(=O)C2C3c4ccccc4C(c4ccccc43)C2C1=O (stereo not drawn)	-0.96
O=c1oc2ccccc2n1Cc1ccc(Cl)cc1	-0.45
Cc1ccc(C2C3=C(CC(c4ccccc4)CC3=O)Nc3nc(C(F)(F)F)nn32)cc1 (stereo not drawn)	3*
Cc1c(S(=O)(=O)Cc2ccc(F)cc2)c(N)n(Cc2ccccc2Cl)c1C	0.14
CCOC(=O)c1sc(N2C(=O)c3oc4ccc(C)cc4c(=O)c3C2c2ccc(O)cc2)nc1C (stereo not drawn)	0.43
FC(F)(F)c1nnc(Nc2ccc(Cl)cc2)s1	7.3*
Nc1ncc(OCc2ccccc2)c(=O)[nH]1	-1.2
Cc1cc(NC(=O)c2ccco2)cc(-c2nc3ncccc3o2)c1O	-1.1
Clc1ccc(C2=Nn3c(CSc4ccccc4)nnc3SC2)cc1	-0.33
O=[N+]([O-])c1ccc(-n2ncc(-c3nnnn3-c3ccccc3)c2-c2ccccc2)cc1	-0.7
CCOC(=O)NC1c2ccccc2Oc2ccc(OC)cc21 (stereo not drawn)	-1.4
O=S(=O)(CCN(Cc1cccs1)S(=O)(=O)c1ccc(Cl)cc1)c1ccc(Cl)cc1	1.7
O=C(CSc1n[nH]c(=O)n1Cc1ccco1)c1cc(-c2ccccc2)no1	-1.5
O=C(CSc1nc2ccccc2nc1N1CCCC1)Nc1ccc(Cl)cc1	2.5
Nc1nc2c(nc(N3CCN(c4ccccc4)CC3)n2[C@H]2O[C@@H](CO)[C@H](O)[C@@H]2O)c(=O)[nH]1	-0.68
N/C(=N\C(=S)Nc1ccc(Cl)c(Cl)c1)c1ccccc1	5.4*
Cc1ccc(C(=O)Nc2nc(-c3ccc(C)c(Cl)c3)c(C)s2)cc1	1.4
SMILES	Dicer processing
Cc1cccc(Oc2coc3cc(OC(=O)c4ccncc4)ccc3c2=O)c1	28*
C/C(=N\N=C1/NC(=O)CS1)c1ccc(Cl)s1	-0.34
O=c1oc(-c2ccc(Cl)cc2)nc2ccccc12	0.2
COc1cc(C2C(C(=O)OC3CCCCC3)=C(C)NC3=C2C(=O)CCC3)ccc1O (stereo not drawn)	0.83
Cc1ccc(C(=O)CC2(O)C(=O)N(Cc3ccccc3)c3ccc(Br)cc32)s1 (stereo not drawn)	3.6*
Cc1ccc2c(c1)NC(c1ccc(C(=O)O)cc1)c1cccn1-2 (stereo not drawn)	0.01

Screening results from PubChem.
